The values that follow come from PubChem BioAssay AID652068 (The Scripps Research Institute Molecular Screening Center, 2013).

Where “and” joins values, the source holds several entries; their conditions need not be identical. Equal entries are not always repeated. Out of some 4,300 compounds screened, about 4,000 (93%) were called active. The set was probably picked from earlier hits. A selection follows. Values without a mark were called inactive.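 How the source made its calls: active means inhibition above its plate's cutoff, the mean test-well inhibition plus 3 SD (cut at about 4.8% in these data); inactive means the rest.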

The assay can be described thus: displacement of TO-PRO-1 from CAG DNA duplex, counter-screen for rCAG RNA repeat binder project, biochemical, fluorescence, TO-PRO-1 dye, d(CAG) DNA oligo (AID 652068).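 Further: 0% = DNA dye mix with DMSO and 100% = 100 µM mitoxantrone; hits displace the dye from DNA and so lower well fluorescence.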 Particulars: d(CAG) DNA oligo TO-PRO-1 dye displacement, at 3 µM, stronger effect = higher value. A general note: The purpose of a counterscreen is to sort out artefacts and off-target activity.
Take `O=C(NNc1c2ccccc2nc2ccccc12)c1cc2ccccc2cc1O`: the inhibition (as a rule, the share of the control response that was lost under treatment) was 27.7% (active).

In the case of `O=c1ccc2c(-c3ccccc3S(=O)(=O)O)c3ccc(O)c(O)c3oc-2c1O`, the inhibition was 69.2% (active).

With `Cc1ccc(NC(=O)CSc2sc3c(O)cc(=O)[nH]c3c2C#N)cc1C`, the inhibition is 11.8% (active).

In the case of `NS(=O)(=O)c1ccc(NC2=CC(c3ccc(F)cc3)N(c3ccc(S(N)(=O)=O)cc3)C2=O)cc1` (stereo not drawn), the inhibition is 15% (active).

On to `N#Cc1c(-c2ccccc2)cc(-c2ccccc2)nc1SCC(=O)O`, for which the inhibition was 13% (active).

`Nc1[nH]c(=S)nc2nc(-c3ccccc3)c(-c3ccccc3)nc12`: the inhibition is 13.8% (active).

Turning to `O=C(COc1ccc([N+](=O)[O-])cc1)Nc1cccc(C(=O)Nc2ccccc2C(=O)O)c1`, the inhibition is 24.8% (active).

For `O=C(O)c1ccc(N/N=C/c2cn(-c3ccccc3)nc2-c2cccs2)cc1`, the inhibition is 23% (active).

`COc1cc(C2CC(=O)N3CN(Cc4ccccc4)CSC3=C2C#N)ccc1OCc1ccccc1` (stereo not drawn): the inhibition is 12.4% (active).

For `O=C(CCCN1C(=O)/C(=C\c2ccco2)SC1=S)Nc1cccc2ccccc12`, the inhibition was 13.7% (active).

In the case of `CCOC(=O)c1ccccc1N1C(=O)C2Sc3[nH]c(=O)sc3C(/C=C/c3ccccc3)C2C1=O` (stereo not drawn), the inhibition is 18.1% (active).

On to `COc1ccc(-c2cc(=O)oc3cc(OCC(=O)N[C@@H](Cc4c[nH]c5ccccc45)C(=O)O)ccc23)cc1`, for which the inhibition was 26.4% (active).

Consider `Cc1ccc(C(=O)/C=C/Nc2ccc(S(=O)(=O)Nc3onc(C)c3C)cc2)cc1`, for which the inhibition was 16.3% (active).

Take `O=C(c1cccnc1)N(c1cc2sc(=O)oc2c2ccccc12)S(=O)(=O)c1ccccc1`: the inhibition is 20.1% (active).

`COC(=O)c1sccc1NC(=O)CSc1ccccc1NS(=O)(=O)c1cc(Cl)ccc1Cl`: the inhibition was 32.6% (active).

Turning to `Cc1ccc(C(C)C)c(OCCSc2nc3ccccc3n2CC(=O)O)c1`, the inhibition is 10.7% (active).

`CC(=O)Nc1ccc(-c2csc(NC(=O)Nc3ccccc3)n2)cc1`: the inhibition was 22.8% (active).

`CC(=O)N(c1ccc2oc(=O)sc2c1)S(=O)(=O)c1ccc(C)cc1`: the inhibition is 3.88%.

As for `COC(=O)c1c(NC(=O)C2CC(C)=C(C)CC2C(=O)O)sc2c1CCCCC2` (stereo not drawn), the inhibition is 20.6% (active).

`CC1(C(=O)NS(=O)(=O)c2ccccc2)CCN1C(=O)Cc1ccc(-c2ccccc2)cc1` (stereo not drawn): the inhibition was 7.2% (active).

On to `O=C(O)c1ccc2c(c1)C(=O)N(c1ccc(/C=C/C(=O)c3ccccc3)cc1)C2=O`, for which the inhibition was 23.6% (active).

As to `Cc1ccccc1-c1ccc2c(c1)O[C@@H](CN(C)Cc1ccc(C(=O)O)cc1)[C@@H](C)CN([C@H](C)CO)S2(=O)=O`, the inhibition was 21.1% (active).

Consider `CC1(C(=O)NS(=O)(=O)c2ccc3ccccc3c2)CCN1C(=O)C1(c2ccc(Cl)cc2)CCC1` (stereo not drawn), for which the inhibition is 31.7% (active).

As for `COc1ccc(/C=C/C(=O)c2ccc(NS(=O)(=O)c3ccc(C)cc3)cc2)cc1O`, the inhibition was 18.4% (active).

Regarding `Cc1ccc(NC(=O)Nc2nnc(-c3ccncc3)s2)cc1`, the inhibition was 13.7% (active).

For the compound `Cc1cc(/C=C2/C(=N)N3C(=NC2=O)SN=C3S(C)(=O)=O)c(C)n1-c1ccccc1`, the inhibition is 53.2% (active).

Regarding `COc1ccc(C(CNC(=O)c2cccc(S(=O)(=O)Nc3ccccc3Cl)c2)N2CCOCC2)cc1` (stereo not drawn), the inhibition is 27.5% (active).

For `CCCCC[C@@H]1C=C(C(=O)O)[C@H](c2ccc(C#N)cc2)N1S(=O)(=O)c1ccc(C)cc1`, the inhibition is 20.6% (active).

As to `C=CCSc1nsc(NC(=O)Nc2cccc(C(C)=O)c2)n1`, the inhibition was 16.3% (active).

Turning to `Cc1ccc(-n2c(SCC(=O)Nc3ccc(S(=O)(=O)Nc4nccs4)cc3)nnc2-c2ccncc2)cc1`, the inhibition was 35.9% (active).

For the compound `CO/N=C(\C(=O)N[C@@H]1C(=O)N2C(C(=O)O)=C(COC(C)=O)CS[C@H]12)c1csc(N)n1` (stereo in doubt), the inhibition is 17.5% (active).

Turning to `COc1ccc(C(=O)/C=C/c2ccc(-c3ccccc3)cc2)cc1CSCC(=O)O`, the inhibition is 50.7% (active).

Regarding `Cc1ccc(S(=O)(=O)N2[C@@H](c3cccc4ccccc34)C(C(=O)O)=C[C@H]2C(C)(C)C)cc1`, the inhibition was 15.6% (active).

Turning to `O=C(O)CCn1cc(/C=C/C(=O)c2ccc(Cl)cc2)c(-c2cccc(Br)c2)n1`, the inhibition is 53.6% (active).

As to `C=CCn1c(=S)[nH]c2scc(-c3ccco3)c2c1=O`, the inhibition was 15.4% (active).

In the case of `Cc1cc(C)c2nc(-c3cccnc3)cc(C(=O)Nc3ccc(S(=O)(=O)Nc4onc(C)c4C)cc3)c2c1`, the inhibition was 58.6% (active).

For `Cc1nnc(NC(=O)Nc2ccc(Cl)c(Cl)c2)s1`, the inhibition was 21.5% (active).

`Cc1ccc(/C=C/C(=O)Nc2ccc([N+](=O)[O-])c(NC(=O)/C=C/c3ccc(C)o3)c2)o1`: the inhibition was 24.9% (active).

For the compound `COc1ccc(-c2nc3ccc(Br)cn3c2Cc2ccc(C)cc2)cc1OC`, the inhibition was 5.84% (active).

Turning to `CCn1c(SCC(=O)Nc2ccc(S(=O)(=O)Nc3onc(C)c3C)cc2)nnc1-c1ccccc1`, the inhibition is 6.29% (active).

On to `Cc1noc(NS(=O)(=O)c2ccc(NC(=O)c3oc4ccc(F)cc4c3C)cc2)c1C`, for which the inhibition is 25.4% (active).

Consider `Fc1cccc(Cc2c(-c3cccc(Cl)c3)nc3ccc(Br)cn23)c1`, for which the inhibition is 12.8% (active).

For `CCCc1ccc(OCC(=O)NNC(=S)NC(=O)c2ccco2)cc1`, the inhibition was 14.4% (active).

In the case of `O=c1cc(CN2CCN(S(=O)(=O)/C=C/c3ccccc3)CC2)c2ccc(O)cc2o1`, the inhibition is 13.1% (active).

Regarding `COC(=O)c1sc(-c2ccc(C(C)(C)C)cc2)cc1NC(=O)/C=C/C(=O)O`, the inhibition is 41.3% (active).

On to `Cc1ccc(Sc2cc(C(=O)c3ccccc3C(=O)O)ccc2[N+](=O)[O-])cc1`, for which the inhibition is 29.8% (active).

Regarding `O=C(Nc1nnc(-c2ccccc2)o1)c1cc(-c2cccs2)nc2ccccc12`, the inhibition is 28.7% (active).

`O=C(Nc1ccccc1)Nc1nc2ccccc2s1`: the inhibition was 14.7% (active).

In the case of `Cc1cccc(C)c1NC(=O)C(c1ccc(C(F)(F)F)cc1)n1c(=O)c(-c2ccco2)nc2ccccc21` (stereo not drawn), the inhibition is 7.75% (active).

For `N#Cc1c(-c2ccccc2)nc(SCc2cccc(C(F)(F)F)c2)[nH]c1=O`, the inhibition is 50% (active).

Consider `CCOC(=O)c1csc(NC(=O)Nc2cccc(OC)c2)n1`, for which the inhibition is 16.7% (active).

On to `Cc1ccc(-c2nn(-c3ccccc3)cc2/C=C2\SC(=S)N(CCCCCC(=O)O)C2=O)o1`, for which the inhibition was 28.4% (active).

With `O=C(Nc1cccc(Cl)c1)Nc1ccccc1NS(=O)(=O)c1cccs1`, the inhibition was 9.83% (active).

Take `CCC(C)Cn1c(O)cc2nn(-c3nc4ccccc4s3)c(=O)c-2c1C` (stereo not drawn): the inhibition is 30.4% (active).

For the compound `COc1cc(C(=O)Nn2c(O)c(C3=c4ccccc4=NC3=O)sc2=S)ccc1O`, the inhibition was 8.15% (active).

On to `Cc1cc(C)cc(Oc2c(C(F)(F)F)oc3cc(OCC(=O)O)ccc3c2=O)c1`, for which the inhibition is 4.02%.

For `O=S(=O)(Nc1ccc(O)c2ccccc12)c1ccc(OC(F)(F)F)cc1`, the inhibition was 23.5% (active).

With `Cc1sc2nc(SCC(=O)c3ccc(O)c(O)c3)n(Cc3ccco3)c(=O)c2c1C`, the inhibition is 31.4% (active).

For `CCc1nnc(NS(=O)(=O)c2ccc(N=Cc3c(C)[nH]n(-c4ccc(C)cc4)c3=O)cc2)s1`, the inhibition was 32.2% (active).

For the compound `O=C(O)c1[nH]c2ccccc2c1C(c1cccc(O)c1)c1c(C(=O)O)[nH]c2ccccc12`, the inhibition is 12.6% (active).

Take `Cc1ccc(NC(=S)NNC(=O)CSc2nnc(SCc3ccccc3Cl)s2)cc1`: the inhibition is 18.8% (active).

For the compound `O=C(Cc1ccccc1)Nc1ccc(C(=O)Nc2ccccc2C(=O)O)cc1`, the inhibition was 10.5% (active).

As for `O=C(O)CC/C(=C\c1cc2c(cc1Br)OCO2)c1nc2ccccc2s1`, the inhibition was 13.3% (active).

As to `Oc1c(Cl)cc(Cl)c(Cl)c1Cc1c(O)c(Cl)cc(Cl)c1Cl`, the inhibition was 76.5% (active).

For `Cc1cc(OC(C)C(=O)Nc2ccc(S(=O)(=O)Nc3onc(C)c3C)cc2)cc(C)c1Cl` (stereo not drawn), the inhibition is 26.6% (active).

Regarding `CC1(C(=O)NS(=O)(=O)c2ccc(C#N)cc2)CCN1C(=O)c1ccc(C2CCCCC2)cc1` (stereo not drawn), the inhibition was 14.9% (active).

For the compound `CCOc1ccc(-n2c(SCC(=O)Nc3cc(C(=O)O)ccc3Cl)nc3ccccc3c2=O)cc1`, the inhibition is 19.2% (active).

With `Cc1ccc(CSc2nc(-c3ccccc3)c(C#N)c(=O)[nH]2)cc1`, the inhibition is 28.7% (active).

On to `CCc1nnc(NS(=O)(=O)c2ccc(NC(=O)c3cccc(OC(F)(F)C(F)F)c3)cc2)s1`, for which the inhibition is 22.8% (active).

Regarding `Cc1ccc(N=C2NC(=O)/C(=C/C=C/c3ccco3)S2)cc1C`, the inhibition was 23.8% (active).

In the case of `CC(Oc1ccc2ccccc2c1)C(=O)NNC(=S)NC(=O)c1ccco1` (stereo not drawn), the inhibition was 11.8% (active).

On to `Cc1cc(C(=O)N/N=C/c2ccc(O)c([N+](=O)[O-])c2)c(C)n1-c1ccc(F)cc1`, for which the inhibition was 14.8% (active).

On to `CCN1C(=O)/C(=C2/Sc3ccccc3N2CCCS(=O)(=O)O)SC1=S`, for which the inhibition is 7.23% (active) and 13.9% (active).

For the compound `COc1cc(OC)c(S(=O)(=O)Nc2ccccc2C(=O)O)cc1S(=O)(=O)Nc1ccccc1C(=O)O`, the inhibition is 6.92% (active).

With `COc1ccc(COC(=O)NC(C(=O)O)c2ccccc2)cc1` (stereo not drawn), the inhibition was 1.1%.

Regarding `CCCCCCC(=O)Nc1nc(C)c(-c2csc(Nc3cc(Cl)ccc3OC)n2)s1`, the inhibition was 11.6% (active).

Turning to `CCn1cc(C(=O)NCC2COc3ccccc3O2)c2cc(OC)c(OC)cc2c1=O` (stereo not drawn), the inhibition was 0.88%.

On to `CCCOc1ccc(Cn2c(O)cc(=O)[nH]c2=O)cc1`, for which the inhibition was 6.06% (active).

For `CCOc1cc(C(=O)Nc2ccc(S(=O)(=O)Nc3cnc4ccccc4n3)cc2)cc(OCC)c1OCC`, the inhibition is 26.9% (active).

With `Cc1c(CCC(=O)N[C@@H](CC(C)C)C(=O)O)c(=O)oc2c(C)c3oc4c(c3cc12)CCCC4`, the inhibition was 12.2% (active).

On to `Cc1cc(N2C(=O)C(O)=C(C(=O)c3ccc(C)o3)C2c2ccc(OCc3ccccc3)cc2)no1` (stereo not drawn), for which the inhibition is 23.8% (active).

For the compound `CSc1nnc(NC(=O)c2nc(S(=O)(=O)Cc3ccc(C)cc3)ncc2Cl)s1`, the inhibition is 11.6% (active).

On to `Cc1cccc(OCC(=O)Nc2ccc(C(=O)O)cc2NC(=O)COc2cccc(C)c2)c1`, for which the inhibition is 11.1% (active).
